Assay outcomes: PubChem BioAssay, National Center for Advancing Translational Sciences (NCATS)
This is a sample that favours compounds with a hit; in the whole collection about 19% have one here.
IL-1B inflam inh = qHTS for Inhibitors of Inflammasome Signaling: IL-1-beta AlphaLISA Primary Screen; THP-1 LPS/ATP IL-1B secretion, AlphaLISA, 16 h; hits give low values; activity change, % at 57.5 µM; hit rate 4.7% among 360,000; AID 743279, 2014; in the data active means activity change below about -50%; inconclusive means mostly about -30% to -49%
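THP-1 cells pretreated 1 hr with compounds (up to 57.5 uM final), then stimulated with LPS (250 ng/mL final) plus ATP (1.25 mM final); secreted IL-1B measured by AlphaLISA after 16 hr, decreased signal indicating inhibition.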
DT40 TDP1 CPT = qHTS for Inhibitors of human tyrosyl-DNA phosphodiesterase 1 (TDP1): qHTS in cells in presence of CPT; chicken DT40 Tdp1-/-;hTDP1 cells + 20 nM CPT, ATP luminescence, 48 h; Potency, µM (doses to about 46.2 µM), inactives show at the highest dose activity change, negative = growth inhibition, most hits filed as inhibitors; hit rate 12% among 420,000; AID 686979, 2013; further: potency means the concentration at half of the fitted maximal effect; nearly all actives have a fitted effect of over 55% in size
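Chicken DT40 Tdp1-/- cells complemented with human TDP1, 400 cells/well, exposed to compounds plus 20 nM camptothecin for at least 48 h at 37 C; viability read as ATP content by CellTiter-Glo luminescence.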
Giardia killer = Small Molecules that selectively kill Giardia lamblia: qHTS; Giardia lamblia trophozoite viability; activity change, % at 7.66 µM, hits read low; hit rate 0.15% among 340,000; AID 540267, 2011; in the data active means activity change below about -80%; inconclusive means between about -30% and that limit;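 further: parasites exposed to compound for two days anaerobically before the ATP read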
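Giardia lamblia trophozoites (100 cells/well) were incubated with compounds for 48 h at 37 deg C under anaerobic conditions. Viability was read as ATP content by one-step luminescence after 15-30 min at room temperature.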
ELG1 DNA repair = qHTS screen for small molecules that inhibit ELG1-dependent DNA repair in human embryonic kidney (HEK293T) cells expressing luciferase-tagged ELG1; AID 504467, 2011; HEK293T ELG1-luciferase reporter, luminescence, 16 h; DNA damage induced by 5-fluorouridine; Potency, µM (top dose mostly 46.1 µM), inactives show at the top dose activity change, negative = inhibition, hits mostly inhibitors; hit rate 2.3% among 330,000; further: potency means the concentration at half of the fitted maximal effect; nearly all actives have a fitted effect of over 55% in size
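Step one: seed 2,000 cells per well. Step two: pin-transfer compound or DMSO alongside 5-fluorouridine. Step three: incubate 16 hr, 37 °C, 5% CO2. Step four: add ONE-Glo, wait 30 min, read luminescence.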
TDP1 block = qHTS Assay for Inhibitors of Tyrosyl-DNA Phosphodiesterase (TDP1); Tyrosyl-DNA phosphodiesterase 1 (Homo sapiens), Q9NUW8; recombinant TDP1, AlphaScreen DNA substrate cleavage; Potency, µM (series often up to 130 µM), for inactives: top-dose activity change, negative = inhibition, actives largely listed as inhibitors; hit rate 0.28% among 350,000; further: potency means the concentration at half of the fitted maximal effect; nearly all actives have a fitted effect of over 40% in size
Target sequence (Q9NUW8 whole entry, looked up): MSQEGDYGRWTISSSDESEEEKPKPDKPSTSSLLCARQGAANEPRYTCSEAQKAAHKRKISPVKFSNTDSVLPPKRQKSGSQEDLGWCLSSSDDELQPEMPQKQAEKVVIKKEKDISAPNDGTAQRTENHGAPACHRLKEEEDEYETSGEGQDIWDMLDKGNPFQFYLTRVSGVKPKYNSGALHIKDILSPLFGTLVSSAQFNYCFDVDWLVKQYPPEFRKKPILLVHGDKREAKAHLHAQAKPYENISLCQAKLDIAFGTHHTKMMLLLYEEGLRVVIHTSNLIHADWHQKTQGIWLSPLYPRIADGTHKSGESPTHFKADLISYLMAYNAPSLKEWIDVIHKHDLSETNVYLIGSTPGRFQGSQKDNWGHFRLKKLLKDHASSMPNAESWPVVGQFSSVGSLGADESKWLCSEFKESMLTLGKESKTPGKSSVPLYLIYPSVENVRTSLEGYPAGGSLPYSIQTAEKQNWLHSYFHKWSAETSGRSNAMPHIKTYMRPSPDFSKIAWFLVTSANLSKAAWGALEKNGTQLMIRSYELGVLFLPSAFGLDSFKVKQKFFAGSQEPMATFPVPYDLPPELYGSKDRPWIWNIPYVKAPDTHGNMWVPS
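Tdp1 1 nM final; 15 min RT w/ cpd; substrate 15 nM, 5 min; beads 10 ug/ml, 10 min; AlphaScreen read. Neg ctrl: no enzyme.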
TDP1 cell noCPT = qHTS for Inhibitors of human tyrosyl-DNA phosphodiesterase 1 (TDP1): qHTS in cells in absence of CPT; Potency, µM (doses to about 46.2 µM), for inactives: at the top dose activity change, negative = growth inhibition, usual class: inhibitors; DT40 Tdp1-/- hTDP1 cells, no CPT, ATP luminescence, 48 h; hit rate 15% among 420,000; further: potency means the concentration at half of the fitted maximal effect; nearly all actives have a fitted effect of over 55% in size
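Chicken DT40 Tdp1-/- cells stably complemented with human TDP1 were seeded at 400 cells/well with DMSO in place of 20 nM camptothecin. After compound pinning, cells grew at least 48 hr at 37 °C; viability read by CellTiter-Glo luminescence.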
Active calls of the source: *; ? = inconclusive; nt = no result shown; ! = repeats disagree; [ ] = remark or other dose. Unless noted, the call rests on the fitted dose curve; in most records, active means well fitted curve in the direction sought with a large enough effect; inconclusive means small, poorly fitted or top-dose-only effect, or another doubt; inactive means no such curve, though single readings can be large; an effect the other way counts as inactive or inconclusive. On the % scale 0 is the no-effect control and ±100 the full control effect.

SMILES | IL-1B inflam inh | DT40 TDP1 CPT | Giardia killer | ELG1 DNA repair | TDP1 block | TDP1 cell noCPT
O=C(Nc1ccc(S(=O)(=O)N2CCCCC2)cc1)c1ccc(CN2CCc3ccccc3C2)cc1 | -3 | 10µM* | 0 | 12% | -4% | 4.6µM*
COc1cc(OC)c2c(-c3cccc(-c4ccc(C(F)(F)F)cc4)c3)cc(=O)oc2c1 | 115 | 4.6µM* | 1 | -19% | 0%[56.1 µM] | 2.6µM*
Cc1ccc(NC(=O)CCn2c(=O)c3cccn3c3ccccc32)cc1Cl | nt | 18µM* | nt | nt | 6% | 23µM*
CC(C)=CCC[C@H](C)C[C@@H]1Cc2[nH][nH]c(=O)c2[C@H](c2ccc(F)cc2)O1 | -24 | ? | nt | nt | nt | 21µM*
N#Cc1ccc(C23CC4(C2)[C@H](CN(Cc2cccnc2)[C@@H]4c2ccccc2)C3c2ccc(C(F)(F)F)cc2)cc1 (stereo partly specified) | nt | nt | nt | nt | 9% | nt
COC(=O)c1ccc(NC(=O)c2ccccc2OCC(=O)Nc2ccc(Br)cc2)cc1 | nt | ? | nt | nt | nt | 10µM*
CN(C)c1cccc(S(=O)(=O)N2CCN(S(=O)(=O)c3ccc4c(c3)OCCO4)CC2)c1 | nt | nt | nt | nt | -3% | nt
Cc1c2c(cc3c1[nH]c1ccccc13)C=NCC2 | -73* | ? | 1 | nt | nt | 23µM*
CCCn1c(O)c(N=NC(=O)c2ccco2)c2ccccc21 | -8 | 13µM* | 7 | ? | 3% | 12µM*
Cc1c(O)ccc(-c2n[nH]c(C(=O)O)c2-c2nc3ccccc3s2)c1O | 25 | -4% | -6 | ? | 2% | 4%
Clc1ccc(CN2CCC(CNc3ncnc4onc(-c5ccc(Cl)cc5)c34)CC2)cc1 | nt | ? | nt | nt | -1% | 23µM*
Cc1ccc(S(=O)(=O)N2CCN(c3nc(C#N)nc4ccccc34)CC2)cc1 | nt | nt | nt | nt | -1% | nt
Cc1ccc2nc(NC(=O)c3cccs3)sc2c1 | 5 | -23% | ? | ? | 2% | -8%
COc1ccccc1CNc1nc2cc(-c3ccsc3)sc2c(=O)n1C | 64 | ? | nt | nt | nt | ?
Cc1nnc(SCC(=O)N2c3ccccc3C(C)(c3ccccc3)CC2(C)C)s1 (stereo unspecified) | -76* | 16µM* | 5 | -1% | 8% | 12µM*
Cc1ccc(C(=O)c2c3ccc([N+](=O)[O-])cc3[n+]([O-])n2CCC(N)=O)cc1 | 1 | 5.8µM* | ? | ? | nt | 15µM*
CCOc1ccccc1NC(=O)COC(=O)c1ccccc1SCC(=O)N1CCCC1 | 11 | ? | 0 | ? | nt | 16µM*
Cc1c(C(=O)N2CCN(c3ccccn3)CC2)sc2ncnc(N3CCOCC3)c12 | -1 | -16% | -9 | 0% | 1% | -18%
CC(C)C[C@H]1CNC(=S)N1C[C@H]1CCCN1C[C@H](Cc1ccc(O)cc1)N1C[C@H](Cc2ccccc2)N(CC2CCCCC2)C1=S | -16 | ? | nt | nt | nt | 18µM*
O=C(COc1ccc(F)cc1)Nc1ccc(OCc2cc(=O)n3ccsc3n2)cc1 | nt | -21% | nt | nt | 6% | -20%
COc1cc(/C=C/C(=O)NC(C)C2CC3CCC2C3)cc(OC)c1OC (stereo unspecified) | 27 | ? | 10 | 21% | -5% | -29%
Cc1ccc(C(=O)/C=C/Nc2ccccc2C(N)=O)o1 | -16 | -5% | -8 | nt | -1% | -5%
CN(C)C(=O)c1ccc(-c2nccc(NCc3cccnc3)n2)cc1 | nt | 11% | nt | nt | -2% | 2%
CN(C(=O)CSc1nc2c(c(=O)[nH]1)CCCC2)c1ccccc1 | nt | 9.2µM* | nt | nt | 9% | -28%
Cc1ccc(NNC(=O)c2c(C)noc2C)cc1Cl | 12 | -1% | -28 | 3% | 11% | -22%
SMILES | IL-1B inflam inh | DT40 TDP1 CPT | Giardia killer | ELG1 DNA repair | TDP1 block | TDP1 cell noCPT
CC[N+]1(CC(=O)c2ccc(I)cc2)CCCCC1 | nt | ? | nt | nt | nt | -20%
O=C(NCCCn1ccnc1)c1nn2c(C(F)(F)F)cc(-c3ccc(Br)cc3)nc2c1Cl | -52* | 23µM* | 49 | ? | 0% | 16µM*
CCc1nc(N[C@H](C(=O)O)C(C)C)c2oc3ccccc3c2n1 | 28 | -9% | 19 | 0% | -3% | ?
Fc1ccc(-c2noc3ncnc(Nc4ccc(F)cc4F)c23)cc1 | nt | ? | nt | nt | 0% | ?
O=C(N/N=C(\Cc1ncc[nH]1)c1ccccc1)c1ccncc1 | 59 | 4.6µM* | 20 | ? | 8% | 4.6µM*
CCc1ccc2[nH]c(=O)c(CN(Cc3ccccc3OC)Cc3nnnn3Cc3ccco3)cc2c1 | -82* | ? | 26 | 10µM* | 6% | ?
O=C(CCCN1C(=O)S/C(=C\C=C\c2ccccc2)C1=O)Nc1ccc(C(=O)O)cc1 | -29 | -11% | -1 | ? | 35µM* | 1%
CCc1nc2c(OCC=C(C)C)cccn2c1N(C)C(=O)c1ccccc1F | -69* | 0.73µM* | nt | nt | nt | 0.82µM*
COc1cccc(C(=O)c2sc(NC(C)C)nc2N)c1 | -107* | ? | 17 | 21µM* | 2%[56.1 µM] | ?
COc1ccc(Cl)cc1N(C)c1nc(N2CCN(S(=O)(=O)c3ccc(C)cc3)CC2)c2ccccc2n1 | nt | 8.9µM* | nt | nt | nt | 6.3µM*
COc1cc(-c2cc(C(=O)Nc3nc4ccccc4s3)c3ccccc3n2)cc(OC)c1OC | -12 | 7.3µM* | -1 | 5.2µM* | 3% | 6.5µM*
CCOC(=O)c1c(NC(=O)CN2C(=O)NC(C)(c3ccc(Cl)cc3)C2=O)sc(C(=O)NC)c1C (stereo unspecified) | -9 | 23µM* | -1 | 18µM* | 4% | 12µM*
CCOC(=O)C1=C(CC)Nc2ccccc2N=C1NC(=O)c1ccc(S(=O)(=O)N(C)C)cc1 | -10 | 7.3µM* | -5 | ? | -2% | 5.8µM*
CCOC(=O)CCN(c1ccccc1)S(=O)(=O)c1ccc(-c2ccc(=O)[nH]n2)s1 | 25 | ? | -21 | 19% | 4% | -1%
Cc1ccc(Cn2c(-c3nonc3N)nc3ccccc32)cc1 | 12 | -10% | 8 | 15% | 5% | -23%
Cc1nnc(NC(=O)C2CCN(S(=O)(=O)c3ccc(F)c(F)c3)CC2)o1 | 17 | 9% | 9 | 10% | 1% | 2%
O=C(CCS(=O)(=O)Cc1ccccc1)N1CCN(c2ccc([N+](=O)[O-])cc2)CC1 | -22 | ? | -24 | ? | -3% | ?
COc1cc2c(cc1OC)C(c1ccc(-c3ccccc3Cl)o1)=NCC2 | -92* | 6.5µM* | 5 | ? | 7% | 2.3µM*
